Experimental data from PubChem BioAssay AID504652 (National Center for Advancing Translational Sciences (NCATS), 2011).
About 11,000 (3.1%) of roughly 360,000 compounds were called active. Rule as the data show it: active = activity change below about -30%; inactive = the rest. The sample as a whole holds a higher share of actives than the screen did.

Each compound was assayed against D(1A) dopamine receptor (Homo sapiens) (UniProt P21728) (assay: Antagonist of Human D 1 Dopamine Receptor: qHTS). Details: HEK293 TREx D1 cells, calcium flux, dopamine EC80; at 10 µM; hits give low values.
Chain of D(1A) dopamine receptor (Homo sapiens) (P21728 whole entry, looked up): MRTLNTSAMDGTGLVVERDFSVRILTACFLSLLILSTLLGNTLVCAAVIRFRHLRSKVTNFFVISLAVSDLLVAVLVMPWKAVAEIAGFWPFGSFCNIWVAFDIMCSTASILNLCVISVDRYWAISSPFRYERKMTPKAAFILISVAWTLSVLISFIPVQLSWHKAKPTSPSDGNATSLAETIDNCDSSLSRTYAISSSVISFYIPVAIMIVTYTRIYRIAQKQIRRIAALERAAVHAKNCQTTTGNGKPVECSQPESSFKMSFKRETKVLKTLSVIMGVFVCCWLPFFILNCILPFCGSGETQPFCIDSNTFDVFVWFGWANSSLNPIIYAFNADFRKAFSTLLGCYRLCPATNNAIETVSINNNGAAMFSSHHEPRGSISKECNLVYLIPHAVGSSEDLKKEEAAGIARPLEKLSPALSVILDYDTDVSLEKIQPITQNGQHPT
In short: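 Compound effects on dopamine-evoked calcium signalling were measured in tetracycline-induced HEK293 Trex D1 cells. Dopamine at EC80 followed a 180 s compound pre-read, and fluorescence was tracked kinetically for 180 s more.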
% is scaled to controls: 0 for no effect and ±100 for the full control effect.

SMILES | activity change, negative = inhibition
CCC(=O)N1CCc2cc(S(=O)(=O)NC(C(=O)N3CCc4ccccc4C3)C(C)C)ccc21 (stereo unspecified) | -32.3% (active)
C=CCOc1ccc(Cl)cc1CNCCCN1CCOCC1 | -32.4% (active)
CNc1ccc(NC(C)=O)cc1[N+](=O)[O-] | -1.26% (inactive)
Cc1oc2cc([N+](=O)[O-])c(O)c([N+](=O)[O-])c2c1C(=O)c1ccc(Br)cc1 | -36.4% (active)
CC(=O)c1cccc(NC(=O)CSc2nc3c(c(=O)[nH]2)CCC3)c1 | -6.03% (inactive)
CCC(=O)N1CCc2cc(Br)cc(S(=O)(=O)CCC(=O)N3CCN(c4ccc(F)cc4)CC3)c21 | -13.8% (inactive)
CCc1ccc(NC(=O)CCCc2nnc3n(CCCOC)c(=O)c4sccc4n23)cc1 | -2.77% (inactive)
CCC(=O)Nc1ccc(S(=O)(=O)NCC2CCCO2)cc1 (stereo unspecified) | -9.18% (inactive)
CCC(=O)N(CCc1ccccc1)Cc1cc2cc(C)ccc2[nH]c1=O | 13.5% (inactive)
CCCN1CCN(CCCNC(=O)Cn2nc(CC)n3c(cc4occc43)c2=O)CC1 | -17.4% (inactive)
CCOc1ccc(N(Cc2ccccc2)C(=O)c2nc(S(C)(=O)=O)ncc2Cl)cc1 | -4.67% (inactive)
CCOc1ccc(CCNC(=O)c2c(C)oc3ncn(C)c(=O)c23)cc1 | 3.92% (inactive)
COC(=O)C1(C)NC(c2ccc(C)cc2)C2C(=O)N(c3ccc(F)cc3)C(=O)C21 (stereo unspecified) | -8.61% (inactive)
O=S(=O)(c1ccc(Br)cc1)c1nnn2c1nc(NC1CCCCCC1)c1sccc12 | 4.84% (inactive)
CCOC(=O)N/N=C/c1cn(Cc2ccccc2Cl)c2ccccc12 | -33.9% (active)
COc1ccc(-c2nc(C)c(CCNC(=O)c3ccc(C(F)(F)F)cc3)s2)cc1OC | -4.09% (inactive)
O=C(CSc1nnc(-c2c[nH]c3ccccc23)n1-c1ccc(F)cc1)NCc1ccco1 | 3.17% (inactive)
O=C(OCC(=O)N1CCN(C(=O)c2ccco2)CC1)c1ccc(Cl)c(Cl)c1 | -10.9% (inactive)
Cc1ccc(S(=O)(=O)n2nc(-c3ccc(Cl)cc3)nc2NCc2ccccc2)cc1 | -3.44% (inactive)
Cc1ccsc1C1C(C#N)=C(N)OC2=C1C(=O)CC(C)(C)C2 (stereo unspecified) | -36.3% (active)
COc1cc(Br)cc2cc(S(=O)(=O)c3ccccc3)c(=O)oc12 | -1.47% (inactive)
Cc1cc(OC(C)C(=O)Nc2sc3c(c2C(N)=O)CCCC3)ccc1Cl (stereo unspecified) | 3.29% (inactive)
CCc1ccc(S(=O)(=O)c2nnn3c2nc(NCc2ccccc2OC)c2cc(Cl)ccc23)cc1 | 2.93% (inactive)
COc1ccccc1NC(=O)c1oc2ccccc2c1NC(=O)C(C)C | -5.69% (inactive)
COc1ccc(-c2cn3c(C)c(C(=O)Nc4cc(C)cc(C)c4)sc3n2)cc1 | 9.7% (inactive)
O=C(CN1C(=O)COc2ccc(S(=O)(=O)N3CCOCC3)cc21)N1CCN(c2cccc(Cl)c2)CC1 | -5.01% (inactive)
